The structures appear in SMILES notation. Results filed as inconclusive are left out. Unmarked numbers belong to inactive results. Calls of active or inactive are those of the source. Unless noted, calls come from the whole dose curve; as a rule, active = well fitted curve in the direction sought with a large enough effect; inconclusive = small, poorly fitted or top-dose-only effect, or another doubt; inactive = no such curve, though single readings can be large; an effect the other way counts as inactive or inconclusive.

These results are taken from PubChem BioAssay (NCATS).

A short description of test [1]: qHTS for Inhibitors of Plasmodium falciparum (DD2) proliferation (AID 504314). Note: potency is the fitted concentration of half-maximal effect. The method, boiled down: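 Fluorescence read-out (ex 485/em 535 nm) of SYBR Green-stained parasite DNA quantifies intraerythrocytic growth. Cultures at 0.3% parasitemia and 2.5% hematocrit were treated for 72 h; data normalized to DMSO and 0.29 uM artemisinin wells.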
Background: In qHTS, concentration-response curves come from the screen itself.

Test [2] is described as follows: qHTS for Inhibitors of Plasmodium falciparum (GB4) proliferation (AID 504315). Note: nearly all actives have a fitted effect of over 50% in size. Note: potency is the fitted concentration of half-maximal effect. The essentials:
(§1)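 Erythrocytes infected with P. falciparum line (0.3% parasitemia, 2.5% hematocrit final) incubated with compounds 72 h at 37 °C, 5% CO2; SYBR Green lysis buffer added, fluorescence read next day. Normalized to 0.29 uM artemisinin and DMSO.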

A short description of test [3]: qHTS for Inhibitors of Plasmodium falciparum (HB3) proliferation (AID 504318). Note: nearly all actives have a fitted effect of over 60% in size. The essentials:
as §1

The nature of test [4]: qHTS for Inhibitors of Plasmodium falciparum (CP250) proliferation (AID 504320). Note: potency is the fitted concentration of half-maximal effect. The method, boiled down: as §1
Test [5] concerns the target Atrial natriuretic peptide receptor 1 (Homo sapiens) (UniProt P16066). The experiment in a line: Natriuretic polypeptide receptor (hNpr1) antagonism - Pilot CMLD screen (AID 1347052; calls by dose curve;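 note: HEK293 cells with hNpr1 stimulated by hNppA peptide at 0.1 nM; cGMP level read as GloSensor luciferase luminescence after agonist stimulation; series mostly up to about 9.2 µM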).

Sequence of Atrial natriuretic peptide receptor 1 (Homo sapiens) (P16066 whole entry, looked up): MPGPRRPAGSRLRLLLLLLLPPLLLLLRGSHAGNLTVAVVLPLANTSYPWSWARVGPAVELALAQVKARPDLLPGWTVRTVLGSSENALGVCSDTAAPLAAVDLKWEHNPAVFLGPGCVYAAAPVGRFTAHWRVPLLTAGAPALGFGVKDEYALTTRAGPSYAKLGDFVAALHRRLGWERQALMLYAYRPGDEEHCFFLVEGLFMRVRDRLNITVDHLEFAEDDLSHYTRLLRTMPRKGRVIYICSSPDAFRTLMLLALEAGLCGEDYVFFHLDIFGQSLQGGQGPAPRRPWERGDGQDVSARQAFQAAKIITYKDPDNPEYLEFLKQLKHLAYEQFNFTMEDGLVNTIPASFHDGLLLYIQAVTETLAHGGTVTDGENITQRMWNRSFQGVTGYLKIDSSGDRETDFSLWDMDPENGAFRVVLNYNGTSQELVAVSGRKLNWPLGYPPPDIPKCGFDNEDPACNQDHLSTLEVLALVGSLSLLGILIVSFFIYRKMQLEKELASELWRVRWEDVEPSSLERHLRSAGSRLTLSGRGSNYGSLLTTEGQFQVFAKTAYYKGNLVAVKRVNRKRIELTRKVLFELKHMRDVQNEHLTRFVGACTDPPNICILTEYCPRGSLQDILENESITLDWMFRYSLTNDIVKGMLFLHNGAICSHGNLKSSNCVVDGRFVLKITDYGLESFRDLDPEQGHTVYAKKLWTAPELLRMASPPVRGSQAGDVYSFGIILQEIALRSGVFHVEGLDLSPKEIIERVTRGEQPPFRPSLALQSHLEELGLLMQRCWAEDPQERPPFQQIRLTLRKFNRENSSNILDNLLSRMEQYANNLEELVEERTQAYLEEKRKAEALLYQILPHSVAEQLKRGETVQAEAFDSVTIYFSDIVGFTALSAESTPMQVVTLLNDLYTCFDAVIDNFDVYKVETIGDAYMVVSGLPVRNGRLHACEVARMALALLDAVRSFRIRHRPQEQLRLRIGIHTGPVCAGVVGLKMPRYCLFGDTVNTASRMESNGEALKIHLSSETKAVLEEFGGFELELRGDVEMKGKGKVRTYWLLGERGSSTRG

Take `CC(=CCO)CCO`: the Potency entry in test [1], in test [2], in test [3], in test [4] and in test [5] was “inactive” throughout.

Turning to `COC(=O)[C@H]1[C@H](C)[C@@]2(O)c3ccccc3N(C)[C@@]1(C)[C@H]2O`, the Potency entry in test [1], in test [2], in test [3], in test [4] and in test [5] was “inactive” in each case.

Take `COc1cc(O)c(C(=O)C=Cc2ccccc2)c(O)c1`: the Potency result in test [1], in test [2], in test [3], in test [4] and in test [5] was “inactive” in each case.

With `CC(C)OC(=O)[C@@H]1CC[C@H](C)[C@@H](CCC[C@@H]2CC=C[C@H](CC#N)O2)O1`, the Potency entry in test [1], in test [2], in test [3], in test [4] and in test [5] was “inactive” each time.

Turning to `CC(=O)C1=CN(CCc2c[nH]c3ccccc23)C(=O)NC1c1ccccc1` (stereo not given), the Potency entry in test [1], in test [2], in test [3], in test [4] and in test [5] was “inactive” throughout.

`COC(=O)CC=C[C@@H](C)[C@@H](C=NO[C@H](C)CN1CCCc2nc(C)c(C)cc21)N[S+](=O)([O-])c1ccc(C)cc1`: the Potency result in test [1], in test [2], in test [3], in test [4] and in test [5] was “inactive” each time.

Turning to `COc1ccc([C@]23Cc4cc(C#N)ccc4[C@H](O2)C2=C(CC4(CCCCC4)OC2=O)O3)cc1`, the Potency result in test [1], in test [2], in test [3], in test [4] and in test [5] was “inactive” throughout.

As to `CC=C[C@@H]1Oc2ccc(OC)cc2N2C(=O)[C@H](C)[C@@H](OCOC)[C@H]12`, the Potency result in test [1], in test [2], in test [3], in test [4] and in test [5] was “inactive” each time.

For the compound `CC(CCN1CCCc2nc(C)c(C)cc21)=NO[C@@H](C)c1cc(-c2c(C)cc(C)cc2C)no1`, the Potency result in test [1], in test [2], in test [3], in test [4] and in test [5] was “inactive” in each case.

For the compound `COC(=O)N[C@H](CC(C)=O)c1ccc(F)cc1`, the Potency entry in test [1], in test [2], in test [3], in test [4] and in test [5] was “inactive” throughout.

`CCOC(=O)CN1C(=O)[C@]2(OCCC=C[C@@H]2C)c2ccccc21`: the Potency entry in test [1], in test [2], in test [3], in test [4] and in test [5] was “inactive” each time.

As for `CCCCC1=CC2=C(c3ccco3)C(=O)C(C)(OC(=O)c3ccc(OC)cc3)C(=O)C2=CN1CCN1CCOCC1` (stereo not given), the Potency result in test [1], in test [2], in test [3], in test [4] and in test [5] was “inactive” each time.

Regarding `CCCCCCCC1=Cc2ccc(F)cc2C(C(C(C)=O)C(=O)OC)N1C(=O)OC` (stereo not given), the Potency result in test [1], in test [2], in test [3], in test [4] and in test [5] was “inactive” in each case.

As for `C#CC1(O)C2C=C(OC)C(=O)C1C(c1ccccc1)C2C` (stereo not given), the Potency result in test [1], in test [2], in test [3], in test [4] and in test [5] was “inactive” throughout.

For the compound `COc1cccc(CO[C@H]2C=C[C@@H](c3ccccc3)O[C@H]2CO)c1`, the Potency result in test [1], in test [2], in test [3], in test [4] and in test [5] was “inactive” throughout.

As to `CCN1C(=O)NC(c2ccco2)C(C(C)=O)=C1C` (stereo not given), the Potency entry in test [1], in test [2], in test [3], in test [4] and in test [5] was “inactive” each time.

Take `C=CC[C@@H]1C=CC(ON=C(C)CCC(=O)OC[C@H]2O[C@H](C#Cc3ccccc3)C=C[C@H]2Oc2ccc(C)cc2)[C@H](CO)O1` (stereo not given in full): the Potency entry in test [1], in test [2], in test [3], in test [4] and in test [5] was “inactive” in each case.

Turning to `COC(=O)C1=C(C)N(Cc2ccccc2)C(=O)NC1c1cccc(C(F)(F)F)c1` (stereo not given), the Potency result in test [1], in test [2], in test [3], in test [4] and in test [5] was “inactive” throughout.

In the case of `C=C(C[C@]1(C(=O)OC)C[C@]2(CC=C(C)C)C(=O)C(C(=O)CC(C)C)=C(O)[C@@](CC=C(C)C)(C1)C2=O)C(=O)OC`, the Potency result in test [1], in test [2], in test [3], in test [4] and in test [5] was “inactive” in each case.

Turning to `CCCCCCN1C(=O)CC[C@@]23C1=NC(C(=O)OC)=C(C(=O)OC)[C@@H]2N(Cc1ccccc1)c1ccccc13`, the Potency result in test [1], in test [2], in test [3], in test [4] and in test [5] was “inactive” each time.

Consider `C#CCN1C(=O)CC[C@@]23C1=NC(C(=O)OC)=C(C(=O)OC)[C@@H]2N(CC=C(C)C)c1ccccc13`, for which the Potency entry in test [1], in test [2], in test [3], in test [4] and in test [5] was “inactive” each time.

Consider `COC(=O)N[C@@H](c1ccc(Cl)cc1)C(C(C)=O)C(=O)OC` (stereo not given in full), for which the Potency entry in test [1], in test [2], in test [3], in test [4] and in test [5] was “inactive” in each case.

`O=C1[C@H]2[C@@H]3[C@@H](O)[C@H](O)CC(=NOCc4ccccc4)[C@H]3CC[C@H]2C(=O)N1C1CCCCC1`: the Potency entry in test [1], in test [2], in test [3], in test [4] and in test [5] was “inactive” each time.

For the compound `CCN1C(=O)[C@@H]2[C@H]3[C@H](O)[C@H](O)CC(=NNC(=O)OCc4ccccc4)[C@@H]3CC[C@H]2C1=O`, the Potency result in test [1], in test [2], in test [3], in test [4] and in test [5] was “inactive” in each case.

For `COC(=O)C1=C(C)N(Cc2ccccc2)C(=NCCc2ccccn2)NC1c1cccc(C(F)(F)F)c1` (stereo not given), the Potency in test [1] is 948 nM (active); in test [2], 601 nM (active); in test [4], 849 nM (active). Besides, the Potency entry in test [3] and in test [5] was “inactive” in each case.
